In PubChem BioAssay AID1159580 (chemical genetic matrix, 2015):
Several values for one entry are separate records, joined by “and”; a condition that tells them apart may be missing. Identical values can stand only once. About 2,000 (36%) of roughly 5,500 compounds were called active. Inconclusive results (about 18%) are left out. Rule as the data show it: active = normalized growth mostly below about 0.91 (no sharp cut-off); inconclusive = no clear call, values can overlap the other calls; inactive = mostly above about 0.92. The list shows a part of the results.

Experiment: chemical genetic growth profiling, strain panel (AID 1159580);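 also: tested at 20 µM; growth read once vehicle control cultures reached saturation at 30 °C; 1 = growth at the plate median or of vehicle wells; lower values mean less growth of the strain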
Conditions: S. cerevisiae deletion strains, growth OD

Measured: normalized growth

CC(=O)O[C@@H]1C2CC[C@@H]3C1(C[C@@H](O)[C@@]1(O)[C@@H](C[C@H](O)C1(C)C)[C@]3(C)O)C[C@@]2(C)O (stereo partly drawn)
inactive: locus YAL021C, strain ccr4, stronger effect = lower value 0.996 | locus YAL026C, strain drs2, stronger effect = lower value 0.984 | locus YAL030W, strain snc1, stronger effect = lower value 0.992 | locus YBL061C, strain skt5, stronger effect = lower value 1 | locus YBR009C, strain hhf1, stronger effect = lower value 0.99 | locus YBR021W, strain FUR4, stronger effect = lower value 1.02 | locus YBR023C, strain chs3, stronger effect = lower value 0.997 | locus YBR171W, strain sec66, stronger effect = lower value 0.979 | locus YBR229C, strain ROT2, stronger effect = lower value 0.958 | locus YBR231C, strain swc5, stronger effect = lower value 0.997 | locus YBR279W, strain paf1, stronger effect = lower value 1 | locus YCL011C, strain gbp2, stronger effect = lower value 0.985 | locus YCL016C, strain dcc1, stronger effect = lower value 0.987 | locus YCL029C, strain bik1, stronger effect = lower value 0.974 | locus YCL061C, strain MRC1, stronger effect = lower value 0.995 | locus YCL069W, strain vba3, stronger effect = lower value 0.989 | locus YCR088W, strain abp1, stronger effect = lower value 0.988 | locus YDL005C, strain med2, stronger effect = lower value 0.976 | locus YDL035C, strain GPR1, stronger effect = lower value 0.998 | locus YDL040C, strain nat1, stronger effect = lower value 0.986 | locus YDL074C, strain BRE1, stronger effect = lower value 1.07 | locus YDL101C, strain DUN1, stronger effect = lower value 0.988 | locus YDL134C, strain PPH21, stronger effect = lower value 1.05 | locus YDL185W, strain tfp1, stronger effect = lower value 0.992 | locus YDL192W, strain arf1, stronger effect = lower value 0.992 | locus YDR001C, strain nth1, stronger effect = lower value 0.996 | locus YDR069C, strain doa4, stronger effect = lower value 0.999 | locus YDR101C, strain arx1, stronger effect = lower value 0.976 | locus YDR137W, strain rgp1, stronger effect = lower value 0.922 | locus YDR159W, strain sac3, stronger effect = lower value 0.995 | locus YDR162C, strain NBP2, stronger effect = lower value 1.01 | locus YDR195W, strain ref2 0.962 | locus YDR297W, strain sur2, stronger effect = lower value 0.989 | locus YDR318W, strain mcm21, stronger effect = lower value 0.991 | locus YDR334W, strain swr1, stronger effect = lower value 0.957 | locus YDR335W, strain msn5, stronger effect = lower value 0.999 | locus YDR388W, stronger effect = lower value 0.996 | locus YDR392W, strain spt3, stronger effect = lower value 0.993 | locus YDR502C, strain sam2, stronger effect = lower value 1 | locus YEL003W, strain gim4, stronger effect = lower value 0.988 | locus YEL037C, strain rad23, stronger effect = lower value 0.997 | locus YEL061C, strain CIN8 (second series), stronger effect = lower value 0.99 | locus YER015W, strain faa2, stronger effect = lower value 0.997 | locus YER016W, strain bim1, stronger effect = lower value 0.985 | locus YER110C, stronger effect = lower value 0.96 | locus YER111C, strain swi4, stronger effect = lower value 0.998 | locus YER155C, strain BEM2 (second series), stronger effect = lower value 0.977 | locus YER155C, strain BEM2, stronger effect = lower value 0.997 | locus YER167W, strain BCK2, stronger effect = lower value 0.998 | locus YFR010W, strain ubp6, stronger effect = lower value 0.977 | locus YGL078C, strain dbp3, stronger effect = lower value 1 | locus YGL086W, strain mad1, stronger effect = lower value 1 | locus YGL167C, strain pmr1, stronger effect = lower value 0.998 | locus YGL173C, strain kem1, stronger effect = lower value 0.987 | locus YGL227W, strain vid30, stronger effect = lower value 0.998 | locus YGL240W, strain doc1, stronger effect = lower value 0.991 | locus YGL248W, strain PDE1, stronger effect = lower value 1.02 | locus YGL253W, strain hxk2, stronger effect = lower value 0.996 | locus YGR078C, strain PAC10, stronger effect = lower value 1.01 | locus YGR135W, strain pre9, stronger effect = lower value 1.05 | locus YGR252W, strain gcn5, stronger effect = lower value 1.08 | locus YHR013C, strain ard1, stronger effect = lower value 0.984 | locus YHR027C, strain rpn1, stronger effect = lower value 0.989 | locus YHR030C, strain SLT2, stronger effect = lower value 1 and 0.972 | locus YHR079C, strain IRE1 (second series), stronger effect = lower value 0.983 | locus YHR079C, strain IRE1, stronger effect = lower value 0.959 | locus YHR094C, strain hxt1, stronger effect = lower value 0.991 | locus YHR129C, strain ARP1, stronger effect = lower value 1.01 | locus YHR142W, strain chs7, stronger effect = lower value 0.997 | locus YHR200W, strain rpn10, stronger effect = lower value 0.995 | locus YIL066C, strain RNR3, stronger effect = lower value 1 | locus YIL073C, strain SPO22, stronger effect = lower value 1.08 | locus YIL125W, strain kgd1, stronger effect = lower value 0.971 | locus YIR030C, strain dcg1, stronger effect = lower value 0.993 | locus YJL092W, strain hpr5, stronger effect = lower value 0.985 | locus YJL095W, strain BCK1 (second series), stronger effect = lower value 0.996 | locus YJL095W, strain BCK1, stronger effect = lower value 1.06 and 0.981 | locus YJL115W, strain asf1, stronger effect = lower value 0.969 | locus YJL129C, strain trk1, stronger effect = lower value 0.992 | locus YJL134W, strain LCB3, stronger effect = lower value 0.99 | locus YJL154C, strain vps35, stronger effect = lower value 0.983 | locus YJL164C, strain tpk1, stronger effect = lower value 0.995 | locus YJL166W, strain qcr8, stronger effect = lower value 0.999 | locus YJL168C, strain set2, stronger effect = lower value 0.995 | locus YJL187C, strain SWE1 (second series), stronger effect = lower value 0.995 | locus YJL187C, strain SWE1, stronger effect = lower value 0.994 | locus YJR066W, strain TOR1, stronger effect = lower value 0.961 | locus YKL009W, strain mrt4, stronger effect = lower value 0.992 | locus YKL068W, stronger effect = lower value 0.988 | locus YKL085W, strain MDH1 (second series), stronger effect = lower value 0.999 | locus YKL085W, strain MDH1, stronger effect = lower value 0.999 | locus YKL160W, strain elf1, stronger effect = lower value 0.998 | locus YKL190W, strain CNB1, stronger effect = lower value 1.01 | locus YKR001C, strain vps1, stronger effect = lower value 0.997 | locus YKR026C, strain gcn3, stronger effect = lower value 0.987 | locus YKR091W, strain srl3, stronger effect = lower value 1 | locus YLL001W, strain dnm1, stronger effect = lower value 0.991 | locus YLL026W, stronger effect = lower value 0.993 | locus YLL041C, strain sdh2, stronger effect = lower value 0.989 | locus YLR027C, strain aat2, stronger effect = lower value 0.985 | locus YLR039C, strain RIC1, stronger effect = lower value 1.19 | locus YLR058C, strain SHM2, stronger effect = lower value 0.993 | locus YLR102C, strain apc9, stronger effect = lower value 0.999 | locus YLR113W, strain HOG1, stronger effect = lower value 0.987 | locus YLR221C, strain rsa3, stronger effect = lower value 0.992 | locus YLR258W, strain gsy2, stronger effect = lower value 0.983 | locus YLR262C, strain YPT6 (second series), stronger effect = lower value 1 | locus YLR268W, strain sec22, stronger effect = lower value 0.987 | locus YLR320W, strain mms22, stronger effect = lower value 1.01 | locus YLR342W, strain FKS1 (second series), stronger effect = lower value 0.986 | locus YLR342W, strain FKS1, stronger effect = lower value 1 | locus YLR357W, strain rsc2, stronger effect = lower value 0.995 | locus YLR370C, strain arc18, stronger effect = lower value 1 | locus YLR371W, strain rom2, stronger effect = lower value 1 | locus YLR384C, strain iki3, stronger effect = lower value 0.99 | locus YLR418C, strain cdc73, stronger effect = lower value 1.01 | locus YML016C, strain PPZ1, stronger effect = lower value 0.99 | locus YML032C, strain rad52, stronger effect = lower value 0.99 | locus YML120C, strain ndi1, stronger effect = lower value 0.994 | locus YML124C, strain tub3, stronger effect = lower value 1 | locus YMR058W, strain fet3, stronger effect = lower value 0.984 | locus YMR078C, strain ctf18, stronger effect = lower value 0.99 | locus YMR125W, strain sto1, stronger effect = lower value 0.981 | locus YMR129W, stronger effect = lower value 0.993 | locus YMR205C, strain PFK2, stronger effect = lower value 1.01 | locus YMR223W, strain ubp8, stronger effect = lower value 1.01 | locus YMR231W, strain pep5, stronger effect = lower value 0.993 | locus YMR263W, strain SAP30, stronger effect = lower value 0.991 | locus YMR307W, strain GAS1, stronger effect = lower value 1.16 | locus YNL067W, strain RPL9B, stronger effect = lower value 1.01 | locus YNL071W, strain lat1, stronger effect = lower value 0.981 | locus YNL153C, strain GIM3, stronger effect = lower value 0.994 | locus YNL183C, strain NPR1, stronger effect = lower value 0.952 | locus YNL209W, strain ssb2, stronger effect = lower value 0.987 | locus YNL233W, strain BNI4, stronger effect = lower value 1.05 | locus YNL248C, strain rpa49, stronger effect = lower value 0.98 | locus YNL250W, strain rad50, stronger effect = lower value 0.974 | locus YNL271C, strain bni1, stronger effect = lower value 1 | locus YNL298W, strain CLA4, stronger effect = lower value 0.992 | locus YNL307C, strain MCK1, stronger effect = lower value 0.99 | locus YNL322C, strain KRE1 (second series), stronger effect = lower value 0.99 | locus YNL322C, strain KRE1, stronger effect = lower value 0.992 | locus YNR049C, strain mso1, stronger effect = lower value 0.996 | locus YNR052C, strain pop2, stronger effect = lower value 1.01 | locus YOL006C, strain TOP1, stronger effect = lower value 1.16 | locus YOL012C, strain htz1 1.28 | locus YOL147C, strain pex11, stronger effect = lower value 1 | locus YOR001W, strain rrp6, stronger effect = lower value 0.987 | locus YOR061W, strain CKA2, stronger effect = lower value 0.985 | locus YOR069W, strain VPS5, stronger effect = lower value 1.01 | locus YOR070C, strain gyp1, stronger effect = lower value 0.985 | locus YOR080W, strain dia2, stronger effect = lower value 0.997 | locus YOR083W, strain WHI5, stronger effect = lower value 1 | locus YOR106W, strain vam3, stronger effect = lower value 0.985 | locus YOR136W, strain idh2, stronger effect = lower value 0.995 | locus YOR144C, strain elg1, stronger effect = lower value 0.994 | locus YOR184W, strain ser1, stronger effect = lower value 0.992 | locus YOR231W, strain MKK1, stronger effect = lower value 0.963 | locus YOR265W, strain rbl2, stronger effect = lower value 0.994 | locus YOR270C, strain vph1, stronger effect = lower value 0.984 | locus YOR290C, strain snf2, stronger effect = lower value 1 | locus YOR316C, strain cot1, stronger effect = lower value 0.987 | locus YPL051W, strain arl3, stronger effect = lower value 1.01 | locus YPL078C, strain atp4, stronger effect = lower value 0.996 | locus YPL106C, strain sse1, stronger effect = lower value 0.98 | locus YPL240C, strain hsp82, stronger effect = lower value 0.98 | locus YPL241C, strain CIN2, stronger effect = lower value 1.01 | locus YPL256C, strain CLN2, stronger effect = lower value 0.995 | locus YPR119W, strain clb2, stronger effect = lower value 0.992 | locus YPR141C, strain kar3, stronger effect = lower value 0.979 | locus YPR163C, strain tif3, stronger effect = lower value 1.01 | locus YPR167C, strain met16, stronger effect = lower value 1 | strain wtn01, stronger effect = lower value 0.985
